Test results: PubChem BioAssay (NCI)
This is part of a sample that, as a whole, favours compounds with a hit. Of some 83,000 tested, about 20% had one in any assay.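 Results are percent growth after 48 hours of single-concentration exposure. 100 means growth as in untreated cells, lower positive values show inhibition; negative values down to -100 show cell death.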 A number with no mark means an inactive call. The source made the active and inactive calls. Rule for the calls: active = growth percent below 10; inactive = the rest.

Experiments:
Assay in all cases: NCI-60 one-dose screen, 48 h (100 = growth as untreated, 0 = no growth, -100 = all killed)
Settings in all cases: 10 µM unless noted
SR leukemia = test system: SR leukemia
RPMI-8226 leukemia = test system: RPMI-8226 leukemia
OVCAR-8 ovarian = test system: OVCAR-8 ovarian
OVCAR-5 ovarian = test system: OVCAR-5 ovarian
OVCAR-4 ovarian = test system: OVCAR-4 ovarian
SK-OV-3 ovarian = test system: SK-OV-3 ovarian
IGROV1 ovarian = test system: IGROV1 ovarian
OVCAR-3 ovarian = test system: OVCAR-3 ovarian
HS 578T breast = test system: HS 578T breast
NCI/ADR-RES ovarian = test system: NCI/ADR-RES ovarian

| Structure (SMILES) | growth (SR leukemia) | growth (RPMI-8226 leukemia) | growth (OVCAR-8 ovarian) | growth (OVCAR-5 ovarian) | growth (OVCAR-4 ovarian) | growth (SK-OV-3 ovarian) | growth (IGROV1 ovarian) | growth (OVCAR-3 ovarian) | growth (HS 578T breast) | growth (NCI/ADR-RES ovarian) |
| --- | --- | --- | --- | --- | --- | --- | --- | --- | --- | --- |
| Cc1ccc(-c2nn(-c3ccccc3)cc2C=C2C(=O)ON=C2C(C)C)cc1 | -23.5% (active) | -23.1% (active) | 59.7% | 104% | 85.4% | 110% | 54.7% | 87.7% | 56.4% | 96.4% |
| O=C1c2cc(Cl)ccc2S(=O)(=O)c2c(NCCCNCCO)nc3ccccc3c21 | -9.98% (active) | -22.2% (active) | -5.81% (active) | -18% (active) | -32.2% (active) | 75.7% | 8.88% (active) | -91.9% (active) | -2.81% (active) | 40.6% |
| N#Cc1cccc(F)c1 | 98.1% | 113% | 109% | 83.1% | 118% | 111% | 106% | 126% | 107% | 104% |
| CCCCCCCCCCCCCCCCCCOc1ccccc1CC(=O)NCC[N+]1(C)CCCC1 | 23% | 52.7% | 49.7% | 22.9% | 42.5% | 77.4% | -21.5% (active) | 39% | 60.7% | 103% |
| COc1cc(CNC(=O)/C=C/C=C/c2ccc3c(c2)OCO3)ccc1OCc1cn(-c2ccc(C)c(C)c2)nn1 | 81.5% | 86.3% | 71.3% | 104% | 46.7% | 86.5% | 76.1% | 82.8% | 91.4% | 80.5% |
| C=C1C(=O)O[C@H]2[C@H]1CC/C(COC(=O)CSCCSCC(=O)OC/C1=C/CC[C@@]3(C)O[C@H]3[C@H]3OC(=O)C(=C)[C@@H]3CC1)=C\CC[C@@]1(C)O[C@@H]21 | -22.6% (active) | -29.7% (active) | 4.46% (active) | 21.8% | 40.4% | 89.3% | -9.6% (active) | -12.1% (active) | 32.6% | 59.5% |
| Cc1ccccc1Cn1cnc2ccc(-c3cc(NC(=O)c4ccc(NC5CCN(C)CC5)cc4)n[nH]3)cc21 | 52.9% | 77.1% | 104% | 69.9% | 62.5% | 75.7% | 26.5% | 99.8% | 2.06% (active) | 104% |
| C=CCn1c(SCC(=O)Nc2ccc(C(=O)/C=C/c3ccc(Cl)cc3)cc2)nnc1-c1cc(-c2ccc(S(N)(=O)=O)cc2)nc2ccccc12 | 79.5% | 5.47% (active) | 55.5% | 96.7% | 90.2% | 93.7% | 87.7% | 82.8% | 98.2% | 100% |
| Cc1nc(N2CCOCC2)sc1S(N)(=O)=O | 98.3% | 102% | 103% | 96.5% | 112% | 102% | 99.4% | 102% | 100% | 102% |
| CN[C@]12CC3(C=CC(=O)C=C3)O[C@@]1(Cc1ccc(OC)cc1)N(C)C(=O)N2 | 8.34% (active) | -3.85% (active) | 15.6% | 18.3% | 32.2% | 85.7% | -28.4% (active) | 11.2% | 96.8% | 55.6% |
| Cc1ccc(-n2c(=S)[nH]c3sc4c(c3c2=O)CCC(=O)C4)cc1 | 28.5% | 22.7% | 50.2% | 87.4% | 69.3% | 91.6% | 48.9% | 4.02% (active) | 34.3% | 27.1% |
| COc1ccc2cc(-c3ccc(NC(C)=O)c(=O)o3)ccc2c1 | 88.2% | 96.3% | 97.1% | 95% | 101% | 94.6% | 108% | 101% | 93.8% | 103% |
| N#C/C(=C\c1ccc(Br)cc1)n1nnc2ccc(F)cc21 | -11.9% (active) | -35.4% (active) | 7.38% (active) | 3.03% (active) | 24.9% | 51.6% | -31.2% (active) | -45.3% (active) | 3.56% (active) | 1.62% (active) |
| COC(=O)c1c2c(c[n+]([O-])c1C)C(=O)C(NCc1ccccc1)=CC2=O | 2.6% (active) | -24.5% (active) | -2.43% (active) | -79.9% (active) | -97% (active) | 8.1% (active) | -54.3% (active) | -35.3% (active) | -15.3% (active) | -14.1% (active) |
| CCOC(=O)c1c(C)c2c(n1C)CSc1cc(C(=O)c3ccccc3)c(=O)[nH]c1-2 | 88.3% [100 µM] | 82.3% [100 µM] | 106% [100 µM] | 95.8% [100 µM] | 92.4% [100 µM] | 99.4% [100 µM] | 104% [100 µM] | 108% [100 µM] | 90.8% [100 µM] | 91.6% [100 µM] |
| COc1ccc(NC(=O)c2sc3nc(C)c(C(=O)/C=C/c4cccc(OC)c4)cc3c2N)cc1 | 5.9% (active) | -22.9% (active) | 11.6% | 59.6% | 69.1% | 91.8% | 11% | -18.4% (active) | 36.8% | 19.5% |
| CCNc1cc(-c2cccc(OC(F)(F)F)c2)nc2ccc(N3CCCC3)cc12 | 6.47% (active) | -2.09% (active) | 5.54% (active) | 27.9% | 14.5% | 17.7% | 27.1% | -18% (active) | 70.5% | 0.328% (active) |
| Cc1cc(N)c2cc(NC(=O)/C=C\c3ccccc3Cl)ccc2n1 | 7.11% (active) | -70.9% (active) | -41.9% (active) | -95.4% (active) | -64.1% (active) | -96.4% (active) | -67.5% (active) | -90.2% (active) | -72.3% (active) | 48.9% |
| CCCCCCCCn1ccc2cc(NC(=O)CN3CCN(c4nc(C)cc(Cl)n4)CC3)ccc21 | 23.5% | 99.3% | 106% | 102% | 83.7% | 110% | 74.4% | 109% | 89.9% | 93.2% |
| N#Cc1c(-c2cccs2)cc(-c2cccnc2)[nH]c1=O | 95.9% | 98.6% | 97.9% | 96.9% | 118% | 97.2% | 108% | 104% | 102% | 103% |
| Cc1cccc2c1NC(=O)C2(c1ccc(O)cc1)c1ccc(O)cc1 | 89% | 80.9% | 4.88% (active) | 75.9% | -16% (active) | 89.5% | 45.7% | 25.6% | -5.53% (active) | 11% |
| Fc1cc2c(cc1Cl)N(c1ncnc3ccc(-c4cnc5[nH]ncc5c4)cc13)CC2 | 57.1% | 60.3% | 60.9% | 38.4% | 66.4% | 50.8% | 13.2% | 60.4% | 25.9% | 65.2% |
